# Assay results: PubChem BioAssay
# Values without a mark were called inactive. No rule for the calls is given here.
# Biological target: Pantothenate synthetase (Mycobacterium tuberculosis (strain ATCC 25618 / H37Rv)) (UniProt P9WIL5)
# Test: Recombinant Mtb pantothenate synthetase (PanC) inhibitors, coupled enzyme, confirmatory (AID 375);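 also: 0% = full reaction with vehicle and 100% = no enzyme background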
# Conditions: coupled enzyme assay; at 10 µM, active compounds read high
# Sequence of Pantothenate synthetase (Mycobacterium tuberculosis (strain ATCC 25618 / H37Rv)) (P9WIL5 whole entry, looked up): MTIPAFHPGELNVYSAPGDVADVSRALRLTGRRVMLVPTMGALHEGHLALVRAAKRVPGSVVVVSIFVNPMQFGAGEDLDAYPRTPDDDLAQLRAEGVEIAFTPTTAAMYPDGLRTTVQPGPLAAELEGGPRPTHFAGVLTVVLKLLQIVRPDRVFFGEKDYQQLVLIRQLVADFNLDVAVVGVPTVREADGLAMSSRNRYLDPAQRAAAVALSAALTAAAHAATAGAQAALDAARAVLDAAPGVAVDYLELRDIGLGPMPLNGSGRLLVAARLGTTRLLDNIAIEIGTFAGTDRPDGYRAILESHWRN
row,SMILES,inhibition
1,O=C(c1ccccc1)c1ccc(N2CCNCC2)cc1,3%
2,N#Cc1c(/N=C/c2cccs2)sc2c1CCCCC2,0%
3,CN1CCc2nc(SCCOc3ccccc3)c(C#N)cc2C1,0%
4,COc1ccc(OC)c(S(=O)(=O)Nc2ccc(O)c3ccccc23)c1,8%
5,Cc1nc2ccccc2nc1OCC(=O)Nc1cc(C(F)(F)F)ccc1N1CCOCC1,0%
6,COc1ccc(C(=O)CSc2nc(C)cc(=O)[nH]2)cc1,0%
7,COC(=O)c1ccc(-c2sc3nc(N4CCOCC4)c4c(c3c2N)CCCC4)o1,0%
8,Cc1nc2c3cnn(-c4ccccc4)c3ncn2n1,7%
9,CC(C)(C)C(=O)CCN1C(=O)C2(OCCO2)c2ccccc21,0%
10,CC(C)OC(=O)c1ccc(NC(=O)C2C3CC4OC(=O)C2C4C3)cc1 (stereo not given),7%
11,COc1ccc2c(C(=O)CN(C)C3CCCCC3)c[nH]c2c1,0%
12,CCCCN(C)C(=O)CS(=O)(=O)Cc1nc(-c2cccc(OC)c2)oc1C,0%
13,CCN(CC)C(=O)C1CCCN(Cc2ccc(N(C)C)cc2)C1 (stereo not given),1%
14,O=c1c2cnn(-c3ccccc3)c2ncn1/N=C/c1ccncc1,5%
15,N#Cc1c(N)c(C(=O)c2ccccc2)n2c1CCCC2,6%
16,O=C(CNS(=O)(=O)c1ccc(Br)s1)N1CCN(c2ncccn2)CC1,0%
17,CCN(C(=O)c1c(OC)cccc1OC)c1nnc(-c2cccnc2)s1,0%
18,C[C@H](NC(=O)OC(C)(C)C)C(=O)NCC1CCC(C(=O)O)CC1 (stereo not given in full),0%
19,COCCn1c(C)cc(C(=O)COC(=O)c2ccc(N3CCCC3=O)cc2)c1C,2%
20,COc1ccc(C(=O)NCCn2ccc3ccccc32)cc1,0%

row,SMILES,inhibition
1,Cc1cc(N2C(=O)C3C4C=CC(C4)C3C2=O)ccc1Br (stereo not given),0%
2,Cc1c(NC(=O)c2coc(=O)c(Br)c2)c(=O)n(-c2ccccc2)n1C,7%
3,S=C(c1ccc(-c2cc(Cl)ccc2Cl)o1)N1CCOCC1,0%
4,CC1C(c2ccccc2)N(C)CCC12NC(=O)NC2=O (stereo not given),1%
5,Cc1nc2ccc(S(=O)(=O)NCC(=O)N(C)Cc3ccco3)cc2s1,0%
6,Cc1cc(C)n2nc(SCC(=O)N(C)c3ccccc3)nc2n1,1%
7,CCOC(=O)CSC1=C(C#N)C(c2ccc(C)cc2)C(C(=O)OC)C(=O)N1 (stereo not given),0%
8,CCOc1cc(C2Nc3ccccc3C(=O)N2c2ccccc2OC)ccc1O (stereo not given),0%
9,Cc1ccccc1Cn1ccc(NC(=O)c2cnn3c(C(F)(F)F)cc(-c4ccco4)nc23)n1,5%
10,CS(=O)(=O)c1ccc2nc(NC(=O)c3cccs3)sc2c1,0%
11,Cc1cc2ccccc2c(=O)n1CC(=O)N(C)c1ccc(F)cc1,0%
12,COc1ccc(S(=O)(=O)NCCC(=O)NC2CCCCCCC2)cc1,0%
13,Nn1c(Cc2ccccc2F)nnc1SCC(=O)N1CC(=O)Nc2ccccc21,0%
14,O=c1c2[nH]c3ccccc3c2ncn1CCCn1ccnc1,0%
15,S=c1[nH]nc(-c2cccc(Br)c2)o1,10%
16,COc1cc(CN2CCN(C(=O)CC(C)C)CC2)cc(OC)c1O,0%
17,O=C(NCCOC(=O)C1COc2ccccc2O1)C1COc2ccccc2O1 (stereo not given),0%
18,CCCN1CCN(C(=O)Cn2cccc2C(=O)c2ccccc2)CC1,0%
19,COc1ccccc1NC(=O)C1=C(C)Nc2nc(CCCO)nn2C1c1cccnc1 (stereo not given),1%
20,COc1ccccc1NC(=O)CC(NCc1ccccc1)C(=O)O (stereo not given),5%
